Test results reported in PubChem BioAssay (NCATS).
Records with an inconclusive call do not appear. Activity calls are given as the source filed them. Calls come from the whole dose curve; as a rule, active = well fitted curve in the direction sought with a large enough effect; inconclusive = small, poorly fitted or top-dose-only effect, or another doubt; inactive = no such curve, though single readings can be large; an effect the other way counts as inactive or inconclusive.

How the values were obtained:
[1] = target: Cytochrome P450 2D6 (Homo sapiens) (UniProt P10635); test: qHTS for inhibitors of CYP2D6 against the NCATS DSHEA and TCM libraries (AID 1919972); details: CYP2D6 enzymatic inhibition, luminescence qHTS; series mostly up to 34.1 µM; note: % is set by controls: 0 for no effect and ±100 for the full control effect
Method in brief: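 qHTS, concentration–response format with most substances from 19.5 nM. CYP2D6 + pro-luciferin substrate, 15 min with compound, then 1x NADPH regen, 30–45 min RT dark. Glo detection 30 min, luminescence. Quinidine control.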

[2] = target: Cytochrome P450 2C9 (Homo sapiens) (UniProt P11712); test: qHTS for inhibitors of CYP2C9 against the NCATS DSHEA and TCM libraries (AID 1919973); details: recombinant CYP2C9 enzyme activity, luminescence; series mostly up to 34.1 µM;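 note: luminogenic pro-luciferin CYP2C9 substrate turned into luciferin with NADPH regeneration; % is set by controls: 0 for no effect and ±100 for the full control effect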
Method in brief: (§1)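 Substances were tested against enzyme with a pro-luciferin substrate; minus-enzyme wells served as background. After NADPH-initiated oxidation (30-45 min, RT), light was generated with P450-Glo reagent.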

[3] = target: Cytochrome P450 2C19 (Homo sapiens) (UniProt P33261); test: qHTS for inhibitors of CYP2C19 against the NCATS DSHEA and TCM libraries (AID 1919974); details: CYP2C19 enzyme inhibition, luminescence qHTS; series mostly up to 34.1 µM;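 note: luminescence from luciferin released by CYP2C19 oxidation of a pro-luciferin substrate; % is set by controls: 0 for no effect and ±100 for the full control effect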
Method in brief: as §1

[4] = KB-3-1 P-gp reporter qHTS against the NCATS DSHEA and TCM libraries (AID 1919975); details: KB-3-1 parental cells, CellTiter-Glo luminescence viability, 72 h; series mostly up to 26.1 µM; note: 0% is about no effect
Method in brief: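 Parental KB-3-1 cells, 500 cells/well, in DMEM with 10% FBS, exposed 72 h at 37 C to compounds in concentration-response. Viability read by CellTiter-Glo luminescence after 30 min at room temperature.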

[5] = target: Cytochrome P450 1A2 (Homo sapiens) (UniProt P05177); test: qHTS for inhibitors of CYPIA2 against the NCATS DSHEA and TCM libraries (AID 1919976); details: recombinant CYP1A2 enzyme activity, luminescence; series mostly up to 37 µM; note: % is set by controls: 0 for no effect and ±100 for the full control effect
Method in brief: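 Luminescence read-out: pro-luciferin converted to D-luciferin by CYP1A2, detected with P450-Glo reagent after 30 min RT. Enzyme plus substrate got compounds for 15 min RT; NADPH regeneration solution (final 1x) started a 30-45 min reaction, light-protected.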

[6] = qHTS Counterscreen for compound interference against the NCATS DSHEA and TCM libraries (AID 1919978); details: firefly luciferase detection reagent interference, luminescence;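 note: compounds preincubated with 1 µM D-luciferin or buffer before detection reagent; % of control where 0% means no effect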
Method in brief: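 Firefly luciferase detection reagent was added after compounds (19.5 nM–39.8 uM final) had been incubated 15 min at room temperature with 1 uM D-luciferin or with 100 mM phosphate buffer alone. Luminescence was read after 30 min at room temperature.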

[7] = Dual reporter qHTS for agonist of Pregnane X Receptor (hPXR) against the NCATS DSHEA and TCM libraries: Fluorescence readout (AID 1920058); details: PXR dual reporter cells; series mostly up to 40 µM; note: 0% is about no effect
Method in brief: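 Fluorescence read-out for cell viability: CellTiter-Fluor, 1 h at 37 °C, Ex/Em 405/540 nm. This followed ~24 h treatment of hPXR-Luc HepG2 cells with substances in agonist mode.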

[8] = target: Nuclear receptor subfamily 1 group I member 2 (Homo sapiens) (UniProt O75469); test: Dual reporter qHTS for agonist of Pregnane X Receptor (hPXR) against the NCATS DSHEA and TCM libraries: Luminescence readout (AID 1920059); details: hPXR dual reporter cells, luciferase luminescence agonist; series mostly up to 40 µM; note: 0% is about no effect
Method in brief: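 hPXR-Luc HepG2 cells, 2000/well in 5% charcoal-stripped FBS medium, attached 5 h, then exposed 24 h at 37C to compounds. Viability by CellTiter-Fluor, then luciferase luminescence with ONE-Glo.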

[9] = target: Nuclear receptor subfamily 1 group I member 2 (Homo sapiens) (UniProt O75469); test: Dual reporter qHTS for antagonist of Pregnane X Receptor (hPXR) against the NCATS DSHEA and TCM libraries: Luminescence Readout (AID 1920060); details: hPXR dual reporter cells, luciferase luminescence, antagonist mode; series mostly up to 40 µM; note: 0% is about no effect
Method in brief: (§2)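 Rifampicin-stimulated (2 uM final) hPXR-luciferase HepG2 cells were treated for 24 h with DSNP/TCM substances. Viability came from CellTiter-Fluor fluorescence, reporter activity from ONE-Glo luminescence.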

[10] = Dual reporter qHTS for antagonist of Pregnane X Receptor (hPXR) against the NCATS DSHEA and TCM libraries: Fluorescence Readout (AID 1920061); details: PXR dual reporter cells, antagonist mode; series mostly up to 40 µM; note: 0% is about no effect
Method in brief: as §2

Measured: max response

Sequence of Nuclear receptor subfamily 1 group I member 2 (Homo sapiens) (O75469 whole entry, looked up): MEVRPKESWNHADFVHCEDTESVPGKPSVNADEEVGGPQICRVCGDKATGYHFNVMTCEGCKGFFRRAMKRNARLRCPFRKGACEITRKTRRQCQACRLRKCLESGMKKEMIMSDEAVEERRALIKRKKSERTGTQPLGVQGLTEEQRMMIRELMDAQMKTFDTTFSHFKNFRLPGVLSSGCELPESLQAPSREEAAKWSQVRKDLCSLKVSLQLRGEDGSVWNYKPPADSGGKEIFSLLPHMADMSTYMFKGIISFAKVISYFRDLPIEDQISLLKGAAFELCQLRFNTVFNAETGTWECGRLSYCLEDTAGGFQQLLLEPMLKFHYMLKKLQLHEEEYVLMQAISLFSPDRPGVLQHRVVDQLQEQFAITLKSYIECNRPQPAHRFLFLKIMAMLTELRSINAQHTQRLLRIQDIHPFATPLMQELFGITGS
Sequence of Cytochrome P450 2D6 (Homo sapiens) (P10635 whole entry, looked up): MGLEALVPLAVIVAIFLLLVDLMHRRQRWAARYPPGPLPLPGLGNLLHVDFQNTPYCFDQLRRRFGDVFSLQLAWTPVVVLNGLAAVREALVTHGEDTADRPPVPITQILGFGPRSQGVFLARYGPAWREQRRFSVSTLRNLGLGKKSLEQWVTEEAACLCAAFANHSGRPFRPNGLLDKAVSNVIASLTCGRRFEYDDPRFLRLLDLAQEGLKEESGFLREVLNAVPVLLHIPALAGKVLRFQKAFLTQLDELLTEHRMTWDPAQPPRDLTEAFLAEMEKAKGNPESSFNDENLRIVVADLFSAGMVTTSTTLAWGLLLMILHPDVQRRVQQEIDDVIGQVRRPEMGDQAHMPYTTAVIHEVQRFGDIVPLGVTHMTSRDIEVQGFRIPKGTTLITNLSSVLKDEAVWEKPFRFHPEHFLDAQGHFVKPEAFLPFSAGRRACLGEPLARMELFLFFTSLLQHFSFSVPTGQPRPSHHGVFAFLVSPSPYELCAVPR
Sequence of Cytochrome P450 1A2 (Homo sapiens) (P05177 whole entry, looked up): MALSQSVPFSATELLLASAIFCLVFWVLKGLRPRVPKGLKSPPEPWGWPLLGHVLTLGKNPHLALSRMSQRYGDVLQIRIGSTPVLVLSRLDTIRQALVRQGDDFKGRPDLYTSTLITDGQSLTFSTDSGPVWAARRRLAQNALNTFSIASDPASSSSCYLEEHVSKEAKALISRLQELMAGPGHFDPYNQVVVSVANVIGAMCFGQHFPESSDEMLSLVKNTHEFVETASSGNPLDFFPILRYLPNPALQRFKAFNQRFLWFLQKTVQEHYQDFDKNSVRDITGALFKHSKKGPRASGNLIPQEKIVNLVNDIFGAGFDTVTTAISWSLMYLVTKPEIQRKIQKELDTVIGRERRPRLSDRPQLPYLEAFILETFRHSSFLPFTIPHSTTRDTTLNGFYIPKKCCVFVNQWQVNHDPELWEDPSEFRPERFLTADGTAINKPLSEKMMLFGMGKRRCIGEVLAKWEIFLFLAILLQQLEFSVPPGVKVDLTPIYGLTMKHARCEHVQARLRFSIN
Sequence of Cytochrome P450 2C9 (Homo sapiens) (P11712 whole entry, looked up): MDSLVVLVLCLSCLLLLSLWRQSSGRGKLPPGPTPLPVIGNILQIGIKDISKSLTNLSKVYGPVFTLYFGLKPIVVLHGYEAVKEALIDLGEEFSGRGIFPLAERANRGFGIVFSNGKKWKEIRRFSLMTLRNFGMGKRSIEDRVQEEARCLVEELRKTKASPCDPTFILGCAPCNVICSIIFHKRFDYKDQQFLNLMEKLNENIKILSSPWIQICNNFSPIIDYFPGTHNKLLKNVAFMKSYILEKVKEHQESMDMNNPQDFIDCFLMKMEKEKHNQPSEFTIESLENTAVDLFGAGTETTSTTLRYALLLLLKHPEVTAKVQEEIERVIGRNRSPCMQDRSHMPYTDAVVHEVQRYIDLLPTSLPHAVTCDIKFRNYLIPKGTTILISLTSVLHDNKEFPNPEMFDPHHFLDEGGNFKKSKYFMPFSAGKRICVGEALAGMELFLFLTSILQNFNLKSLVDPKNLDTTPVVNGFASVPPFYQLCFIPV
Sequence of Cytochrome P450 2C19 (Homo sapiens) (P33261 whole entry, looked up): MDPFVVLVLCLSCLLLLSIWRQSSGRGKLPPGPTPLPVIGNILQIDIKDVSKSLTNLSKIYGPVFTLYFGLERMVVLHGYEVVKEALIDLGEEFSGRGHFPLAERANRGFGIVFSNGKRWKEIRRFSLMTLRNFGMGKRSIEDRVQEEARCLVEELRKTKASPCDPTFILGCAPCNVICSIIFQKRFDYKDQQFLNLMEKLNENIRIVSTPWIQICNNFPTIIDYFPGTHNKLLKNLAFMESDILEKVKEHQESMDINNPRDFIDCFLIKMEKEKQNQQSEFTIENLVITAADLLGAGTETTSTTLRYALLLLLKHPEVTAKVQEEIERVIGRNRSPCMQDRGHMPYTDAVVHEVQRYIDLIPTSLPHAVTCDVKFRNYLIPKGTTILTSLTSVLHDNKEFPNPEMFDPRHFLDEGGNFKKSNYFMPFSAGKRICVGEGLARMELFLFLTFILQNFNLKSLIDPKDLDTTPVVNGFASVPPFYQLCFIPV

NC(=O)c1cnccn1
inactive: [1] | [2] | [3] | [4] | [5] | [6] 0.688% | [7] | [8] | [9] | [10]
